Compound activity from PubChem.
D3 antag: antagonists of human D3 dopamine receptor; P35462; D3R cells, DiscoveRx beta-arrestin luminescence, antagonist mode; active compounds read low; max response, negative = inhibition, %; 2.5% of 360,000 active; in the data active = max response below about -50%; inconclusive = no clear call, values can overlap the other calls
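Cells plated overnight at 1500 cells/well, then exposed to library compounds with dopamine controls for 90 minutes at 37 degrees C. DiscoveRx reagent added for 30–60 minutes at room temperature; luminescence read, quantitative HTS format.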
D1 PAM: enhances dopamine response at the human D1 receptor. HEK293 TREx D1 cells, calcium flux, dopamine EC20 potentiation. 0.036% of 360,000 active. P21728. potentiation, % at 10 µM. AID 504651; in the data active = potentiation above about 30%
D1 antag: antagonists of human D1 dopamine receptor; HEK293 TREx D1 cells, calcium flux, dopamine EC80; active compounds read low; activity change, negative = inhibition, % at 10 µM; 3.2% of 360,000 active; in the data active = activity change below about -30%
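Allosteric or orthosteric antagonism assessed as attenuation of the calcium response to EC80 dopamine, added 180 s after compound, in induced HEK293 Trex D1 cells loaded with no-wash calcium dye.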
DRD3 agonist: agonists of human D3 dopamine receptor. D3R DiscoveRx beta-arrestin cells, luminescence, 90 min. 0.58% of 410,000 active. P35462. max activation, %; in the data active = max activation above about 30%
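Agonist-mode cell screen: cells plated at 1500/well and incubated overnight at 37 °C, then exposed to library compounds for 90 min at 37 °C. Detection reagent was added for 30–60 min at room temperature, and luminescence was read.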
D1 agonist: activates the human D1 dopamine receptor. HEK293 T-REx D1 cells, calcium flux, agonist mode. activation, % at 2 µM. 1% of 360,000 active; in the data active = activation above about 30%
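Inducible HEK293 T-REx D1 cells, force-coupled to calcium signalling, were plated at 4000 cells/well with tetracycline and held overnight at 30 C. After no-wash calcium dye loading, compound-evoked calcium rise over 180 s flagged agonists.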
A number is an active result; - = inactive; ? = inconclusive; . = no result given. An excerpt weighted towards active compounds, which were near 6.1% of everything screened.

SMILES | D3 antag | D1 PAM | D1 antag | DRD3 agonist | D1 agonist
Cc1cccc(C)c1NC(=O)CCC(=O)N1Cc2ccccc2Oc2ncccc21 | . | - | - | - | -
COc1cccc(-c2nnc(SCC(=O)Nc3cc(C)on3)o2)c1 | -65 | - | - | - | -
Cc1ccc(CNC(C)c2ccccc2)cc1 (stereo unspecified) | -54.9 | - | - | - | -
COc1cc(-c2nc(Cn3nnc(C(=O)Nc4ccccc4C)c3C)c(C)o2)cc(OC)c1OC | . | - | - | - | -
COc1ccc(C2CC(=O)c3cc(-c4nc(-c5cccc(Cl)c5)cs4)c(=O)[nH]c3C2)cc1OC (stereo unspecified) | . | - | - | - | -
COc1cc2c(cc1OC)C(COc1ccccc1OC)N(C(=O)COc1ccc(Cl)cc1)CC2 (stereo unspecified) | . | - | - | - | -
COCCCNC(=O)CN1C(=O)c2c(c3ccccc3n2C)C1c1ccc(OC)cc1 (stereo unspecified) | . | - | - | - | -
CC(=O)c1cc(CN2CCN(Cc3ccc(C)cc3)C(CCO)C2)cs1 (stereo unspecified) | -86 | - | - | - | -
CC(C)(C)NCCC(O)c1cc(C(F)(F)F)nc2c(C(F)(F)F)cccc12 (stereo unspecified) | - | . | . | - | .
Cc1ccc(C(=O)NC(=S)Nc2ccc(CN3CCCCC3)cc2)c(C)c1 | - | - | -42 | - | -
CCOC(=O)/C(=C/C=C1\Sc2cc(C)c(C)cc2N1CC)C(C)=O | - | - | - | - | 349
Ic1ccc(N2CCN(Cc3c[nH]c4ncccc34)CC2)cc1 | -58 | - | - | - | -
O=C1c2cccc3c(N4CCCCC4)ccc(c23)C(=O)N1c1ccc(O)cc1 | - | - | - | - | 359
CCc1c(C)sc(NC(=O)CN2CCN(C(=O)c3ccco3)CC2)c1C(=O)OC | - | - | - | - | 58.6
CCN1CCN(C(=O)/C=C/c2ccc(C)cc2)CC1 | - | - | - | - | -
O=C(/C=C/c1cccc([N+](=O)[O-])c1)c1cccs1 | -57.5 | - | - | - | -
CCOC(=O)N1CCN(C(=O)CS(=O)(=O)Cc2nc(-c3ccccc3C)oc2C)CC1 | - | - | - | - | -
Cc1ccc(NC(=O)C2CCCN2S(=O)(=O)c2cccc3nsnc23)cc1Cl (stereo unspecified) | . | - | - | - | -
COc1ccc(-c2[nH]ncc2CN2CCC(C(=O)c3ccc(F)cc3)CC2)cc1 | -90 | - | - | - | -
